Hits are enriched below; roughly 2.7% of the tested compounds scored in any of these assays.
MsrA act: bovine MsrA enzyme activators, primary screen, biochemical, absorbance, HTS. activation, % at 10.6 µM. 360,000 compounds, 0.3% hits. purified bovine MsrA, absorbance read-out; in the data active = activation above about 7.5%
MsrA inh: bovine MsrA enzyme inhibitors, primary screen, biochemical, absorbance, HTS; Methionine sulfoxide reductase A (Bos taurus); purified bovine MsrA, absorbance read-out; inhibition, % at 15.5 µM; 360,000 compounds, 0.75% hits; in the data active = inhibition above about 4.5%
rCAG RNA binder: binders of r(CAG) RNA repeats, primary screen, biochemical, fluorescence. inhibition, % at 3 µM. 370,000 compounds, 1.3% hits. r(CAG) RNA repeat, TO-PRO-1 dye displacement fluorescence. AID 651821, 2012;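 active = inhibition above the plate cutoff, the mean of all test compounds on that plate plus 3 SD, cut at about 35% in these data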;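 note: higher means more dye released from RNA so lower well fluorescence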
NadD inh: inhibitors of S. aureus NadD, primary screen, biochemical, colorimetric, uHTS. Nicotinate-nucleotide adenylyltransferase NadD (Staphylococcus aureus N315). inhibition, % at 20 µM. 360,000 compounds, 0.78% hits. purified NadD enzyme, colorimetric absorbance read-out; in the data active = inhibition above about 26%
NadD inh conf: inhibitors of S. aureus NadD, confirmation, biochemical, colorimetric, single concentration. shares compounds with NadD inh. purified S. aureus NadD, colorimetric enzyme assay. inhibition, % at 20 µM. 2,000 compounds, 13% hits. AID 624309, 2012; in the data active = inhibition mostly above about 42%, no sharp cut-off; inactive = mostly below about 42%
Hits are given with their value; – = inactive; · = no result shown.

SMILES	MsrA act	MsrA inh	rCAG RNA binder	NadD inh	NadD inh conf
COc1ccc(NC(=O)c2cc(-c3cc(C)cc(F)c3)n[nH]2)cc1OC	–	–	–	–	·
Cc1ccc2nc(SCC(=O)c3cc(C)n(C)c3C)[nH]c2c1	–	–	–	–	·
Cc1cc2cc(CNC(=O)Nc3cccc(Cl)c3)ccc2n1C	–	–	–	34	–
CCCCC(CC)C(=O)Nc1cc(C(=O)NCc2ccc(C)cc2)ccc1N1CCC2(CC1)CC(c1ccccc1)=NO2 (centres undefined)	–	–	–	33	–
COc1ccccc1-c1cnc(C(O)c2ccc(C)cc2C)[nH]1 (centres undefined)	–	–	–	–	·
CCc1cccc(CC)c1NC(=O)C1SC(=Nc2ccccc2C)C(c2nc3ccccc3s2)=C1N (centres undefined)	–	–	42.1	31.6	–
Cc1c(C(=O)N2CC3(CC(c4cccc(NC(=O)CC(c5ccccc5)c5ccccc5)c4)=NO3)C[C@@H]2C(N)=O)cc([N+](=O)[O-])cc1[N+](=O)[O-] (some centres undefined)	–	–	–	30	48
COc1cccc(/C=N/NC(=S)Nc2cccnc2)c1	–	–	–	–	·
Cc1ccc(Nc2nc(N)c([N+](=O)[O-])c(NCCO)n2)cc1	–	–	–	–	·
COc1ccc(OC)c(S(=O)(=O)N2CCCCC2C(=O)N2CCN(CCO)CC2)c1 (centres undefined)	·	·	–	·	·
CC(=O)c1cccc(NC(=O)C2C3C=CC(C3=C(c3ccccc3)c3ccccc3)C2C(=O)O)c1 (centres undefined)	–	–	–	37.1	50.4
O=C(Cc1ccccc1)Nc1ccc(N2CCCC2)cc1	–	–	–	41	–
Cc1[nH]n(-c2ccccc2)c(=O)c1C(C[N+](=O)[O-])c1ccccc1Cl (centres undefined)	–	–	–	–	·
CCCOc1ccc(/C=C/c2[nH]c(=O)[nH]c(=O)c2[N+](=O)[O-])cc1OCC	–	–	–	–	·
Cc1nonc1C1CCCN1Cc1cn[nH]c1-c1ccc2c(c1)OCO2 (centres undefined)	–	–	–	–	·
Cc1ccc(OCC(=O)N/N=C/c2cccnc2)cc1C	–	–	–	–	·
CC1(C)Cc2c(sc3c2c(=N)n(Cc2ccco2)c(=O)n3Cc2ccc(Cl)cc2)CO1	–	–	–	32	–
Cc1ccc(Cn2c(CCNc3nc(-c4ccc(Cl)c([N+](=O)[O-])c4)cs3)nc3cc(Cl)c(Cl)cc32)cc1	–	–	–	48	–
COc1ccc(C2CC(c3ccccc3)=NN2C(=O)COC(=O)/C=C/c2ccc(O)c(OC)c2)cc1 (centres undefined)	–	–	–	46	–
CCCCOc1ccccc1NC(=O)CC1Nc2ccccc2NC1=O (centres undefined)	–	–	–	31	–
O=C(Nc1nnc(-c2ccc3c(c2)OCCO3)o1)c1ccc(Cc2ccccc2)cc1	–	–	–	48.3	–
CC1CC(=O)Nc2ccccc2N1S(=O)(=O)c1ccc(Cl)cc1 (centres undefined)	–	–	–	–	·
COc1ccc(-c2cc(C(=O)Nc3sc4c(c3C#N)CCCC4)c3ccccc3n2)cc1	–	–	–	36	–
OCCCn1c(C2CCCN2c2nc(-c3ccc(Cl)cc3)cs2)nc2cc(Cl)c(N3CCCCC3)cc21 (centres undefined)	–	–	–	33	–
CCC(C)C(=O)Nc1nc(C)c(-c2csc(Nc3cc(Cl)ccc3OC)n2)s1 (centres undefined)	–	–	–	32.4	–
SMILES	MsrA act	MsrA inh	rCAG RNA binder	NadD inh	NadD inh conf
O=[N+]([O-])c1cc(-c2csc(NCCc3nc4cc(Cl)c(N5CCCCC5)cc4n3CCCO)n2)ccc1Cl	–	–	–	–	·
Cc1[nH]c2ccc(C(=O)NCCCN3CCCC3)cc2c1C	–	–	–	–	·
Fc1ccccc1COc1ccc(C(=S)N2CCCC2)cc1	–	–	–	–	·
CCN(c1ccc(OC)cc1)S(=O)(=O)c1nnc(NC(=O)c2ccccc2Cl)s1	–	·	·	–	·
O=C(Nc1cccc(F)c1)NC1(C(=O)N2CCOCC2)CCCCC1	–	–	–	–	·
CCC(C)C(=O)Nc1nc(C)c(-c2csc(Nc3cc(OC)ccc3OC)n2)s1 (centres undefined)	–	–	–	–	·
CC(C)[C@H](NC(=O)C1CCN(S(=O)(=O)c2ccccc2)CC1)C(=O)NCc1ccc(F)cc1	–	–	–	–	·
Oc1ccccc1-c1ccn[nH]1	–	–	–	–	·
N#CCn1cc(/C=N/NC(=O)c2cc3c(ccc4ccccc43)o2)c2ccccc21	–	–	–	31	–
COc1ccc(CC(N)c2csc(NC(=O)c3cc(C(C)(C)C)oc3C)n2)cc1 (centres undefined)	–	–	–	33.0	–
O=C(CSc1nnc2ccccn12)N1CCc2ccccc21	–	–	–	–	·
CCOc1ccc(CCN2C(=O)C(=O)N([C@@H](Cc3ccccc3)CN3CCC[C@H]3CN3C(=O)C(=O)NC[C@@H]3CC(C)C)C[C@@H]2Cc2ccc(O)cc2)cc1	–	–	–	30	–
Nc1nonc1-n1nnc(C(=O)N/N=C/c2ccc(Br)cc2)c1CSC1=NCCS1	–	–	–	32	–
S=C(NCc1ccco1)Nc1cc(-c2ccccc2)[nH]n1	–	–	–	–	·
O=C(Nc1ccc(Cl)c(Cl)c1)Nc1ccc(N2CCCC2)c(S(=O)(=O)Nc2ccccc2Cl)c1	–	–	–	31	–
CCOc1ccccc1NS(=O)(=O)c1cn(C)nc1C	–	–	–	–	·
COc1cc2nc(N(CCCN(C)C)C(=O)c3ccc(S(=O)(=O)N4CCc5ccccc54)cc3)sc2cc1OC	–	–	–	33.7	–
NC(=O)CSc1nnc2ccc(-c3ccc(F)cc3)nn12	–	–	–	–	·
Oc1nc(Nc2ccc(Cl)cc2Cl)sc1/C=C1\C=Nc2ccccc21	–	–	–	41.7	–
CCN(CC)CCNC(=O)CNC(=O)c1nn(-c2ccc(OC)c(OC)c2)c(=O)c2ccccc12	–	–	–	–	·
CC1CCc2c(sc(NC(=O)Cn3nc(C(=O)O)c4ccccc4c3=O)c2C#N)C1 (centres undefined)	–	–	–	39	–
COc1ccc(N=C2C(=Nc3ccc(OC)cc3)N(c3ccc(OC)cc3)C(=S)N2C)cc1	–	·	·	–	·
CN1CCN(C(=O)c2ccc3c(=O)n(Cc4ccco4)c(=S)[nH]c3c2)CC1	–	–	–	–	·
CCN(CC)S(=O)(=O)c1ccc(C(=O)NNc2nc(-c3ccccc3)c3cc(Br)ccc3n2)cc1	–	–	–	34.6	–
Cc1cc(NC(=O)c2ccc(NS(=O)(=O)c3ccccc3)cc2)no1	·	·	–	·	·
CCCCc1ccc(NC(=S)NCCc2ccc(S(N)(=O)=O)cc2)cc1	–	–	–	–	·
COC(=O)C(C)Sc1ncnc2c1nnn2-c1ccc(F)cc1 (centres undefined)	–	–	–	–	·
COc1ccccc1NS(=O)(=O)c1cc(NC(=O)c2sc3cc(Cl)ccc3c2Cl)ccc1C	–	–	–	–	·
O=C(N/N=C/c1ccc2c(c1)OCO2)c1sc2cccc(Cl)c2c1Cl	–	–	–	30	–
